Reference: the supplement of paper PMC11417369
Over roughly 25,000 sequences, “ln(normalized median fluorescence intensity)” has its median near 9.3; the highest 2% begin near 10. Shown is part of a subset that was picked to be rich in the highest values.

test system: PF3D7_0420300 AP2 domain 1 (GST-tagged); test: gcPBM binding intensity (ln(normalized median fluorescence intensity)); higher = stronger DNA binding
Procedure, shortened: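 Plasmodium falciparum DNA-binding domains carrying a GST tag were expressed in E. coli and applied for 1 h, at about 25 μg on average, to an Agilent 4 × 180k array. The array held primer-extended double-stranded 36-bp intergenic genomic probes together with negative controls, and binding took place in 1× PBS with 1% milk, 0.2 mg/ml BSA, 0.5% salmon testes DNA and 0.03% Triton X-100. An Alexa488 anti-GST antibody detected bound protein, and the array was scanned at 488 nm. Binding intensity is taken as the highest Masliner-normalised natural-log median intensity across replicate spots of either probe orientation.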

Row | Sequence | gcPBM binding intensity (ln)
1 | TATTACTTGATATATACACACATATAACATAAATGC [CACACA_site7783] | 9.45
2 | GCACAAATATATATATATATATATATATATATATAT [GTGCAC_negctrl_site661] | 9.06
3 | GATACCTATAGACACACACACATACCTATATACATA [CACACA_site7586] | 10.1
4 | CACCCACACCAACACACACACATATATAATATATAT [CACACA_site595] | 10.1
5 | CACACCCACAGACACACACACACATATATATATATA [CACACA_site363] | 10.2
6 | TACGCTCCCAGACACACACACACACCGATATAATAT [CACACA_site8098] | 10.3
7 | TATATATATATATACACACACACCCTAAAAATATAT [CACACA_site1611] | 9.97
8 | TGGAGGTCAGTTCACAGTACCCAGAAACTCTACGAG [XGTACX_site2007] | 8.76
9 | CATACACAGAAACACACACACATATATACATATATA [CACACA_site1094] | 10.1
10 | TTATATTAAACAAACACACACATATATATATATATA [CACACA_site2382] | 9.53
11 | AACCACATACATATAACACACATATACAATATATAT [CACACA_site8607] | 9.65
12 | ACAAATAAAAATATTACACACACTATTATATTGATA [CACACA_site1494] | 9.86
13 | ACAAAAAAAAAAAAAAAAAGAAGAATATATCTATAT [CACACA_negctrl_site759] | 9.16
14 | TACATATATATAAATACACACACACCCACCTTATAA [CACACA_site9346] | 10.1
15 | TTTATTAAACTTGACACACACACACCCACATATATA [CACACA_site760] | 10.2
16 | ACAAAATATACAAAATGTACAAAATTTACAAAATAT [XGTACX_site6466] | 9.43
17 | CATACACCCATACATACACACATACATATATATATA [CACACA_site8591] | 9.7
18 | AATAAATATATAAATACACACAAACATACATATATA [CACACA_site9340] | 9.96
19 | AAGAAATATTTATACACACACACAAACATATATATA [CACACA_site1912] | 10.2
20 | AAAAAACACGGACACACACACATATACATACATACA [CACACA_site5470] | 10.1
21 | AAAAAAATTGGGAAAAGTACTTGCAGCTAGCTAAAA [XGTACX_site5178] | 9.18
22 | AAGAAAATATAAAATGCACACTATAAATTGTATATA [CACACA_site7928] | 9.51
23 | ATATATATGTATAATCGTACAGTTAACGTATTCTTA [XGTACX_site5649] | 9.26
24 | TAATAATACCCAAGCACACACACACCCATATATATA [CACACA_site4831] | 10

Row | Sequence | gcPBM binding intensity (ln)
25 | AAAAAAAAAAAACACACACACACATACAAAATATAT [CACACA_site1448] | 10.3
26 | TATAATAATCCACAAGCACACACACCCACATATATA [CACACA_site8343] | 9.93
27 | AAAAATATAAACTGCACACACAAAAAAAAAAGAGAA [CACACA_site1367] | 10.1
28 | AATACCCAAGGACACACACACACATATATATATATA [CACACA_site8345] | 10.2
29 | CACGCGCACGAACACACACACACACGCATATAAATA [CACACA_site7103] | 10.3
30 | TTTTTATATTTTATTAGTACTTATTATATATATAAT [XGTACX_site4900] | 9.26
31 | TGCACAAAATTATGCACACACCTAAAATTAATTTTT [CACACA_site5596] | 9.46
32 | TACATAAATTAATAGTCACACACGTATTTTTTATAT [CACACA_site8806] | 9.45
33 | AAAAAAAAAAAAAACACACACACAAATACAAATGGT [CACACA_site1721] | 10.2
34 | ATTCACTAAAAAATTGCATGCAATAAATTTTTTTTT [TGCATGCA_site962] | 8.91
35 | ATAAATAAAGGACACACACACACACTAGAAAAAAAA [CACACA_site5450] | 10
36 | TACATGCAAAAAATTCCACACACACCCCCACATATA [CACACA_site8329] | 10.2
37 | TATATATTATTTAAAACACACAAAAAAAAAAATTAT [CACACA_site89] | 9.59
38 | ATTATAACACCTCCCCCCCTTTTTTTATGAAGACCA [CACACA_negctrl_site1043] | 10.4
39 | TCATTTCACAGACACACACACACAAGATATTTCCTT [CACACA_site7774] | 10
40 | AGTATAAAAATAAGCACACACACAAATATATATTTA [CACACA_site923] | 10.2
41 | AAAAAACACCCATACACACACACACCGATATATATA [CACACA_site5808] | 10.2
42 | ATACTAACATTTTTTTGTACATATAACTATAAAATA [XGTACX_site1033] | 9.16
43 | CAAACACCCAAACACACACACACATACATACATACA [CACACA_site8044] | 10.2
44 | TATAAATATATATATACACACACATACACAAAAAAA [CACACA_site9191] | 10.2
45 | TTTTAAATAAAAAAATTAAATTAAAATATATAAAAA [XGTACX_negctrl_site490] | 8.82
46 | TATTGCCCTTGACACACACACATATAAATAAATATA [CACACA_site7220] | 9.84
47 | AAAAAAAAAAAGAAGGGTACATATTATATATAATAT [XGTACX_site6204] | 9.43
48 | TATTCATGCATATACACACACATATATATATATTTT [CACACA_site3955] | 9.85
